Compound activity from PubChem.
Only some compounds are listed: those with a hit (about 3.8% of all), similar ones and a draw of the others.
S2 tox = Viability Counterscreen for Primary qHTS for Inhibitors of ATXN expression; Potency, µM (top dose mostly 56.7 µM), hits mostly cytotoxic; AID 651635, 2014; 400,000 compounds, 0.49% hits; S2 cells (HEK-293 line with an ATXN2-luciferase reporter) viability, CellTiter-Fluor protease fluorescence, 24 h; further: nearly all actives have a fitted effect of over 40% in size
TGFb SMAD3 inh = qHTS for Inhibitors of TGF-b. HepG2 CAGA-GFP TGF-b/SMAD3 reporter, GFP fluorescence, 18 h; TGF-beta stimulated, 500 pg/mL final. Potency, µM (titrated, usually from 46.1 µM), for the others: top-dose activity, negative = inhibition, actives largely listed as inhibitors. 410,000 compounds, 1.2% hits; further: on the % scale 0 is the no-effect control and ±100 the full control effect; nearly all actives have a fitted effect of over 65% in size
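Per well, imaged GFP fluorescence of HEPG2 CAGA-GFP cells gives the signal; cells get compound, then TGF-beta (500 pg/mL final), 18 h at 37 degrees C; %Activity versus -TGF-beta and +DMSO controls.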
A549 viability = Nrf2 qHTS screen for inhibitors: counterscreen for cytotoxicity; A549 ARE-Fluc cells, CellTiter-Fluor viability, 18-24 h; Potency, µM (highest dose often 46 µM), without a hit: top-dose activity change, negative = cytotoxicity, hits mostly inhibitors; 390,000 compounds, 0.16% hits; further: on the % scale 0 is the no-effect control and ±100 the full control effect
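A549 ARE-Fluc cells in 5% FBS OPTI-MEM, 5000 cells/well, rested 2 h then exposed to compounds in concentration-response for 18-24 h at 37 °C. Viability by CellTiter-Fluor fluorescence (Ex 405/Em 525) after 30 min; luciferase luminescence (BugLite, 15 min, RT) read afterwards.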
Nrf2 block = Nrf2 qHTS screen for inhibitors. Potency, µM (highest dose often 46 µM), inactives show at the highest dose activity change, negative = inhibition, usual class: inhibitors. AID 504444, 2011. 360,000 compounds, 2.1% hits. A549 ARE-Fluc reporter, luciferase luminescence, 18-24 h; further: on the % scale 0 is the no-effect control and ±100 the full control effect; nearly all actives have a fitted effect of over 60% in size
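Reporter: ARE-Fluc in A549. Exposure: 18-24 h, 37 °C, 5% CO2, 5% FBS OPTI-MEM. Readouts: fluorescent cytotoxicity (CellTiter-Fluor), then luminescent Nrf2 signal after BugLite.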
ATXN2 expr inh = Primary qHTS for Inhibitors of ATXN expression; HEK-293 ATXN2-luciferase reporter, luminescence, 24 h; Potency, µM (doses to about 57 µM), for inactives: at the top dose activity change, negative = inhibition, usual class: inhibitors; 360,000 compounds, 0.72% hits; AID 1745845, 2022; further: on the % scale 0 is the no-effect control and ±100 the full control effect; nearly all actives have a fitted effect of over 55% in size
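ATXN2-luciferase reporter cells (luciferase flanked by upstream and downstream ATXN2 gene portions) were treated 24 h at 37 °C with compounds at up to 57 uM. SteadyGlo luminescence gave expression; GF-AFC fluorescence gave viability.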
HepG2 tox = qHTS for Inhibitors of TGF-b: Cytotox Counterscreen; HepG2 CAGA-GFP viability, ATP luminescence, 18 h; Potency, µM (top dose mostly 46.1 µM), for the others: top-dose activity change, negative = cytotoxicity, actives largely listed as cytotoxic; 410,000 compounds, 0.76% hits; AID 588856, 2011
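HepG2 CAGA-GFP cells (1000/well, DMEM with 1% FBS) received compound, then TGF-beta at 500 pg/mL final, and were incubated 18 hours at 37 degrees C. Viability was read by CellTiter-Glo luminescence. Media-only wells were set as complete cell-killing and DMSO as no toxicity.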
* marks the source's active call; other numbers are inactive results; i = inactive; ? = inconclusive; nt = no result shown; [ ] = another dose, or the depositor's remark. The call rests on the fitted dose curve; in most records, active means well fitted curve in the direction sought with a large enough effect; inconclusive means small, poorly fitted or top-dose-only effect, or another doubt; inactive means no such curve, though single readings can be large; an effect the other way counts as inactive or inconclusive. Potency means the concentration at half of the fitted maximal effect.

SMILES	S2 tox	TGFb SMAD3 inh	A549 viability	Nrf2 block	ATXN2 expr inh	HepG2 tox
C[C@@H]1O[C@@H](O[C@@H]2C=C3CC[C@@H]4C(CC[C@]5(C)[C@@H](c6ccc(=O)oc6)CC[C@]45O)[C@@]3(C)CC2)[C@H](O)[C@H](O)[C@H]1O (some centres not stated)	?	0.28µM*	?	0.023µM*	-75%	-53%
O=C(c1ccccc1)C(CN1CCCC1)c1ccccc1 (configuration not stated)	nt	?	-11%	?	?	5.6µM*
CN1C(=O)NC(=O)C2(CCCC2)C1=O	i	9%	1%	1%	5%	6%
COc1cc(/C=C/c2nc3ccccc3c(=O)n2-c2ccc(Br)c(C)c2)ccc1O	nt	?	-1%	nt	nt	-38%
COc1ccc(CN2Cc3cc(N4CCCCC4)ccc3-n3nncc3C2)cc1	i	?	nt	nt	-2%	-15%
CCN(CC)C(=O)c1ccc(NC(=O)c2cccc(C(F)(F)F)c2)cc1	i	-13%	0%	-19%	-11%	-13%
COC(=O)C1=C(c2ccc(F)cc2OCc2ccccc2)C[C@@H]2CC[C@H]1N2C(=O)NCCCc1ccccc1	?	-11%	-17%	16µM*	0%	0%
C[C@H](N)C(=O)c1ccccc1	i	nt	nt	nt	9%[116 µM]	nt
C=C1C(=O)O[C@@H]2C[C@@H](C)[C@@H]3C4OC4C(=O)[C@@]3(C)[C@@H](O)[C@H]12 (some centres not stated)	3.5µM*	2.8µM*	?	?	3.2µM*	-88%
CC(C)(O)C=CC(=O)[C@](C)(O)[C@H]1[C@H](O)C[C@]2(C)[C@@H]3CC=C4[C@@H](C=C(O)C(=O)C4(C)C)[C@]3(C)C(=O)C[C@@]12C	nt	nt	nt	nt	1.5µM*	nt
CCOc1ccc(-c2nc(CSCC(=O)NCCc3ccc(OCC)c(OCC)c3)c(C)o2)cc1	32µM*	-17%	-1%	nt	20µM*	-16%
CC(=O)c1cccc(NC(=O)CCn2c(=O)oc3ccccc32)c1	i	3%	2%	-21%	13%	-52%
Cc1ccccc1NC(=O)N1Cc2ccccc2-n2nncc2C1	i	2%	nt	nt	-5%	-18%
CC1=C(O)C(=O)C=C2C1=CC=C1[C@@]2(C)CC[C@@]2(C)[C@@H]3C[C@](C)(C(=O)O)CC[C@]3(C)CC[C@]12C	nt	nt	nt	nt	2.4µM*	nt
C[C@]12C=CC(=O)C=C1CC[C@@H]1C2=CC[C@]2(C)[C@@H](C(=O)CN3CCN(c4cc(N5CCCC5)nc(N5CCCC5)n4)CC3)CC[C@@H]12	?	2%	-11%	-8%	-22%	25µM*
C[C@]12CC[C@@H]3[C@@H](CCC4=CC(=O)CC[C@@H]43)[C@@H]1CC[C@@H]2OC(=O)CCc1ccccc1	i	nt	nt	nt	14%	nt
N#CC(C#N)=NNc1ccc([N+](=O)[O-])cc1	14µM*	?	21µM*	-3%	0%	-52%
CCOC(=O)C1CCCN(c2ccc([N+](=O)[O-])c3nonc23)C1 (configuration not stated)	i	37%	18µM*	-27%	1%[11.3 µM]	-10%
Cc1cccc(-n2c(O)c(C)c(=O)[nH]c2=S)c1	i	-15%	0%	11%	1%	3%
CCCCn1c(O)c(C(CC)=Nc2ccc(OCC)cc2)c(=O)[nH]c1=O	i	14%	1%	13µM*	-14%	20%
ClCCN(CCCl)/C(=C\c1ccccc1)c1ccnc2ccccc12	nt	?	nt	nt	nt	-42%
CC[n+]1c(SC)ccc2cc(OC)ccc21	i	-16%	?	18µM*	-7%	1%
COc1ccccc1C(=O)Nc1ccc2nc(SCC(=O)N3CCCc4ccccc43)sc2c1	nt	0%	-6%	18µM*	nt	-1%
CC(O)CN1CCN(CC(=O)[O-])CCN(CC(=O)[O-])CCN(CC(=O)[O-])CC1.[Gd+3] (configuration not stated)	i	nt	nt	nt	8%	nt
COC(=O)C1=C(c2ccc(OC(F)(F)F)cc2)C[C@@H]2CC[C@H]1N2C(=O)NC1CCCCC1	?	?	0%	?	?	-14%
SMILES	S2 tox	TGFb SMAD3 inh	A549 viability	Nrf2 block	ATXN2 expr inh	HepG2 tox
O=C(Oc1ccc([N+](=O)[O-])cc1)N1CCC(C(O)(c2ccc3c(c2)OCO3)c2ccc3c(c2)OCO3)CC1	nt	nt	nt	nt	-14%	nt
COC(=O)C1=C(c2ccc(F)cc2OCc2ccccc2)C[C@@H]2CC[C@H]1N2C(=O)NCc1ccc(C)cc1	?	-23%	?	15µM*	?	-12%
COc1ccc(NS(=O)(=O)c2ccc3c(c2)oc(=O)n3C)cc1Cl	i	?	0%	15µM*	-22%	5%
CCCCn1nnnc1C(CCSC)N1CCC(n2c(=O)[nH]c3ccccc32)CC1 (configuration not stated)	?	-34%	nt	nt	-31%	-26%
C[C@]12CCC3C(CC[C@H]4C[C@@H](O)CC[C@]34C)C1CC[C@@H]2OC(=O)[C@H](N)CCCCN (some centres not stated)	?	-2%	9%	1%	?	-7%
COc1ccc(CCNc2nc3c(c(=O)n(C)c(=O)n3C)n2Cc2ccc(F)cc2)cc1OC	?	-10%	-14%	16µM*	-17%	-6%
CCCCCN1C(=O)c2ccccc2[C@@]2(C(=O)OCC)Cc3cc(OC)ccc3[C@@H]12	13µM*	nt	nt	nt	?	nt
O=C1N[C@@H](Cc2ccccc2)C(=O)N2[C@H]3Nc4ccccc4[C@@]3([C@]34C[C@H]5C(=O)N[C@@H](Cc6ccccc6)C(=O)N5[C@H]3Nc3ccccc34)C[C@@H]12	13µM*	?	14%	-13%	?	-4%
CCOP(=O)(OCC)C(C)NC(=O)N(CCCl)N=O (configuration not stated)	nt	nt	nt	nt	13%	nt
O=C(NCCc1ccc(F)cc1)C(=O)NCC(c1cccs1)S(=O)(=O)c1ccc(Cl)cc1 (configuration not stated)	?	-11%	-12%	nt	?	-18%
N#CC(C#N)=NNc1ccc(-n2ccc(C(F)(F)F)n2)cc1	?	3.2µM*	?	16µM*	?	-45%
CCC(C)C(C)(COC(N)=O)COC(N)=O (configuration not stated)	i	nt	nt	nt	2%	nt
Cc1c(P(=S)(c2ccccc2)c2ccccc2)[n+]2ccccc2n1C	i	-6%	4%	-1%	-3%	0%
